Among all 16,000 compounds or so, about 5,700 (36%) were called active. Another 24% or so got no clear call; they are omitted. The list shows a part of the results. Values without a mark were called inactive. Calls follow the shape of the dose curve; as a rule, active = well fitted curve in the direction sought with a large enough effect; inconclusive = small, poorly fitted or top-dose-only effect, or effect the other way; inactive = no such curve, though single readings can be large or run the other way.
Biological target: Cytochrome P450 1A2 (Homo sapiens) (UniProt P05177)
Sequence (P05177 whole entry, looked up): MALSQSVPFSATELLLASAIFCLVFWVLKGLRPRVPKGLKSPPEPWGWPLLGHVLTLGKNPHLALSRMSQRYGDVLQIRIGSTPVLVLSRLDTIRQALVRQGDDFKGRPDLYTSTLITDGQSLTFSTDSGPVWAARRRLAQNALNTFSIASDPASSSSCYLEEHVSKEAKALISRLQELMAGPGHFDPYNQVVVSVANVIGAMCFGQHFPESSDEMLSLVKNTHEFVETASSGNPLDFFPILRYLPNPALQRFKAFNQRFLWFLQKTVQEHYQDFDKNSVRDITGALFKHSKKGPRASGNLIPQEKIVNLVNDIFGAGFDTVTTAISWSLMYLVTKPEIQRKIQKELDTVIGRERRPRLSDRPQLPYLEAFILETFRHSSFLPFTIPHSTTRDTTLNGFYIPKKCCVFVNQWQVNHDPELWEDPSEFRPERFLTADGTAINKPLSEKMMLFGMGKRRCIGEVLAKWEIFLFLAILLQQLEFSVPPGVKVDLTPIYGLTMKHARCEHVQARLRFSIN
Experiment: Cytochrome panel assay with activity outcomes
Settings: recombinant CYP, pro-luciferin dealkylation, luminescence, p450-cyp1a2; series mostly up to 57.1 µM; activity, negative = inhibition: at the top concentration
% is scaled to controls: 0 for no effect and ±100 for the full control effect.

| SMILES | AC50 | activity, negative = inhibition |
| --- | --- | --- |
| CCOC(=O)CSc1nc2c(cnn2-c2ccc(C)cc2)c(=O)[nH]1 | 0.562 µM (active) |  |
| Cc1sc(NC(=O)C2CCCCC2)c(C#N)c1-c1ccccc1 | 5.01 µM (active) |  |
| CN(C)c1ccc(-c2cncnc2Nc2ccc(F)cc2)cc1 | 0.501 µM (active) |  |
| Cc1snc(SCC(=O)N/N=C(\N)COc2cccc(C(F)(F)F)c2)c1C#N | 12.6 µM (active) |  |
| CN(C)c1ncc2ncc(=O)n(CCC#N)c2n1 | 12.6 µM (active) |  |
| CC(C)Nc1nc(Oc2ccc(Cl)cc2)cc(C(F)(F)F)n1 | 2 µM (active) |  |
| CCC(C)NC(=O)C1CCCN(C(=O)NC2CCCCC2)C1 (stereo not drawn) |  | -4.85% |
| COc1ccc2[nH]cc(CCNc3cc(-c4ccc(C(=O)N(C)C)cc4)ncn3)c2c1 | 20 µM (active) |  |
| O=C(CCNS(=O)(=O)c1cccs1)N1CCCCCC1 |  | -3.69% |
| O=C(c1cc(C(F)(F)F)cc(C(F)(F)F)c1)N1CCC[C@@]2(CCN(c3ncccn3)C2)C1 |  | -18.7% |
| CCc1c(C)c2c(C)[nH]nc2oc1=O | 5.01 µM (active) |  |
| CCC(=O)Nc1ccc(NC(=O)CSc2nnnn2-c2cccnc2)cc1C |  | -9.78% |
| Nc1cc(Cl)ccc1Oc1ccccc1 | 7.94 µM (active) |  |
| COc1ccccc1CNc1ccnc(-c2ccoc2)n1 | 1.58 µM (active) |  |
| C[C@]12CC3CC(N)(C1)C[C@@](C)(C3)C2 |  | -0.566% |
| CN(C(=O)Cn1nnc(-c2cccc(C(F)(F)F)c2)n1)C1CCCCC1 |  | -15.3% |
| Cc1c(C=NCCOCc2ccccc2)cnn1C | 17.8 µM (active) |  |
| Cn1c2c(c(=O)n(C)c1=O)[C@@H]1c3c(ccc4ccccc34)OC[C@@H]1CO2 |  | -2.25% |
| Cn1c(/C(C#N)=C(\O)c2ccc(S(=O)(=O)N3CCCCC3)cc2)nc2ccccc21 |  | -8.63% |
| O=C(c1ccco1)N1CCC[C@@]2(CCN(Cc3ccccc3)C2)C1 |  | -3.18% |
| Cc1cc(=O)oc(C)c1C(=O)NCCCN1CCN(c2ccc(F)cc2)CC1 |  | 4.74% |
| CCOC(=O)COc1c(C=O)cc(Br)cc1OC | 4.47 µM (active) |  |
| CC(C)NC(=O)/C(=N\O)c1ccccc1 |  | -26.9% |
| CN(Cc1ccco1)c1nc(-c2cccc(C#N)c2)nc2ccccc12 | 0.1 µM (active) |  |

| SMILES | AC50 | activity, negative = inhibition |
| --- | --- | --- |
| CN1CC(c2ccccc2)C2(COc3ccccc3C2=O)C12C(=O)Nc1ccccc12 (stereo not drawn) |  | -2.04% |
| Cc1ccc(CC(=O)N2CCN(c3cccc(C(F)(F)F)c3)CC2)cc1 | 31.6 µM (active) |  |
| COc1ccc(NC(=O)C(c2ccc(OC)cc2)N(C)C(=O)CNC(C)=O)cc1 (stereo not drawn) |  | -5.37% |
| CCCc1nnc(SCC(=O)N2CCCC(C)C2)n1CC1CCCO1 (stereo not drawn) |  | 7.21% |
| O=C(CN1C(=O)c2ccccc2C1=O)NC1(C(=O)O)CCCC1 |  | -2.12% [at 2.29 µM] |
| CS(=O)(=O)N1CCC2(CCN(Cc3nccs3)CC2)CC1 |  | -6.39% |
| Cc1cccc(CNc2nc(-c3cccc(NS(C)(=O)=O)c3)nc3ccccc23)c1 | 15.8 µM (active) |  |
| CCn1c(-c2ccccc2Cl)nn(CC(=O)Nc2cc(Cl)ccc2Cl)c1=S | 15.8 µM (active) |  |
| COc1ccccc1CNc1ccnc(-c2c(C)noc2C)n1 | 0.398 µM (active) |  |
| c1ncc(-c2ccoc2)c(NC2CC2)n1 | 15.8 µM (active) |  |
| COc1ccc(C2Nc3ccccc3C(=O)N2Cc2ccco2)cc1COc1ccc([N+](=O)[O-])cc1 (stereo not drawn) |  | -16.8% |
| CCCCC(=O)Nc1nnc(SCC(=O)NC2CCCC2)s1 |  | -12.6% |
| CNC[C@H](O)[C@H](O)[C@H](O)[C@H](O)CO |  | -4.07% [at 25.6 µM] |
| COC(=O)c1ccc2ccn(CC(=O)NC3CCCCC3)c2c1 |  | -26.7% |
| C=CC[C@@H]1C=C[C@H](O/N=C(\C)CCN2CCCCc3nc(C)c(C)cc32)[C@H](CO)O1 |  | -6.73% [at 11.4 µM] |
| O=C(CSc1nnc(CNc2ccc(F)cc2)o1)OC1CCCCC1 | 25.1 µM (active) |  |
| Cc1ccc(NC(=O)CCc2c(C)nc3ncnn3c2C)nc1 |  | -18.5% |
| O=C(O)CC[C@@]1(c2ccccc2)NC(=O)NC1=O |  | -11.4% [at 11.4 µM] |
| CCCC(=O)NNC(=O)CCC(=O)NCc1ccccc1 |  | 4.31% |
| COCCn1c(=O)c(-c2ccc(OC)cc2)nc2cnc(OC)nc21 | 3.16 µM (active) |  |
| CCOC(=O)c1cccc2c1-c1ccccc1/C2=N/O | 1.58 µM (active) |  |
| CCCCCCCCCCCCCCCCCC(=O)O[C@H](CC(=O)O)C[N+](C)(C)C |  | 4.66% |
| CCCC[C@@H]1CN2[C@H](c3ccc(Br)cc3)[C@H](C)CC[C@H]2C(=O)O1 |  | 3.25% [at 11.4 µM] |
| COc1cc(N=c2ssnc2Cl)cc(OC)c1OC | 3.16 µM (active) |  |

From PubChem BioAssay AID1851 (National Center for Advancing Translational Sciences (NCATS), 2009)
